# Compound activity deposited in PubChem BioAssay by National Center for Advancing Translational Sciences (NCATS).
# HCMV inh – blocks human cytomegalovirus replication; HFF cells, HCMV-luciferase reporter, 72 h; active compounds read low; activity change, negative = inhibition, % at 57.5 µM; 4.5% of 410,000 active; AID 1259415; in the data active = activity change below about -60%; inconclusive = no clear call, values can overlap the other calls; inactive = above about -39%
#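 Cell-based, HFFs, 1000 cells/well, 16 h 37C; cpds in DMSO + HCMV-luc, MOI 1 PFU/cell; 72 h 37C; OneGlo luminescence after 5 min RT; norm. to buffer vs Salinomycin 10uM.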
# FMDV antiviral – antivirals against foot and mouth disease virus | FMDV antiviral cell-based qHTS | Potency, µM (highest dose often 57.9 µM), for the others: top-dose activity change, negative = inhibition, most hits filed as inhibitors | 1.2% of 410,000 active; calls by dose curve; tested in HEK293T cells; also: read-out not given here; potency is read from the fitted curve at half-maximal effect; nearly all actives have a fitted effect of over 45% in size
# MARV entry inh – blocks Marburg virus binding to or entry into cells; Marburg virus pseudotyped entry inhibition, cell reporter; Potency, µM (titrated, usually from 37.8 µM), for inactives: at the top dose activity change, negative = inhibition, hits mostly inhibitors; 1.8% of 300,000 active; calls by dose curve; tested in HEK293 cells; also: potency is read from the fitted curve at half-maximal effect
# HCV inh – HCV inhibition. Huh7.5.1 HCVcc-Cre infection, luciferase reporter, 44 h. Potency, µM (series often up to 41.8 µM), for the others: top-dose activity change, negative = inhibition, actives largely listed as inhibitors. 3.4% of 340,000 active. AID 651820; active = well fitted inhibition curve with a large enough effect; inconclusive = small, poorly fitted or top-dose-only effect, or another doubt; inactive = no such curve, though single readings can be large or run the other way; also: potency is read from the fitted curve at half-maximal effect
#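 Reporter virus HCVcc-Cre (~0.5 moi) infects cells exposed to compound; seeding density 1,000 cells/well with 4 h settling beforehand. Luminescence, 15 sec read, taken 44 h post-infection following a 15 min RT substrate incubation.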
# LASV entry inh – Lassa virus entry inhibition; Lassa virus pseudotype entry inhibition, cell reporter; Potency, µM (doses to about 37.9 µM), without a hit: top-dose activity change, negative = inhibition, hits mostly inhibitors; 1.2% of 300,000 active; AID 540256; calls by dose curve; tested in HEK293 cells; also: potency is read from the fitted curve at half-maximal effect; nearly all actives have a fitted effect of over 50% in size
# An asterisk follows results filed as active; ? = inconclusive; · = no result given; + = active, no number; [ ] = remark or other dose. An excerpt weighted towards active compounds, which were near 7.9% of everything screened. % is scaled to controls: 0 for no effect and ±100 for the full control effect.
SMILES,HCMV inh,FMDV antiviral,MARV entry inh,HCV inh,LASV entry inh
COc1ccccc1Cc1c(-c2ccc(C#N)cc2)nc2c(Cl)cc(C(F)(F)F)cn12,·,-15%,·,·,·
N=c1n(CC(=O)c2ccc(Br)cc2)c2ccccc2n1Cc1ccccc1,-61*,-12%,·,?,·
CCc1cccc2c(C(=O)CN3C(=O)N(C)C4(CCCCC4)C3=O)c[nH]c12,-21,-12%,·,7.1µM*,·
COC(=O)c1ccc(NC(=O)CSc2nc3ccc(N4C(=O)C5C6C=CC(C6)C5C4=O)cc3s2)cc1 (stereo not given),-64*,14µM*,?,11µM*,?
CC(C)(C)Cc1c(-c2ccc(C#N)cc2)nc2c(Cl)cc(C(F)(F)F)cn12,-83*,?,·,·,·
CN(C)CCNc1nc2sc3c(c2c(=O)n1Cc1ccccc1)CCCCC3,-20,-7%,10µM*,11µM*,8%
COc1ccccc1NC(=O)c1cc(S(=O)(=O)NCCC2=CCCCC2)ccc1F,-23,13%,·,·,-5%[46.1 µM]
COc1cc(NC(=O)c2ccc3c(c2)OCO3)c2ncccc2c1,9,-3%,-25%,?,21%
COc1ccc(C(=O)Nc2nc3ccccc3s2)c(OC)c1,-97*,0.13µM*,?,-8%,?
CN(C)c1ccc(/C=C2/C(=O)NC(=O)N(CCc3ccc(F)cc3)C2=O)cc1,-3,-2%,-13%,9%,14%
C[C@@H]1CN([C@@H](C)CO)C(=O)CCCn2nncc2CO[C@H]1CN(C)S(=O)(=O)c1ccccc1F,9,-6%,·,·,·
Cc1ccc2c(c1)/C(=C/c1ccccc1)C(=O)N2,-35,-28%,?,-20%,10µM*
COc1cccc(C=NNc2nnc(NN=Cc3cccc(OC)c3OC)c3ccccc23)c1OC,122,20µM*,?,?,?
OCC1(Cc2ccc(Cl)cc2)CCN(CCCc2ccccc2)CC1,-9,-17%,?,13µM*,?
COc1ccc(NC(=O)CSc2nc3c(oc4ccccc43)c(=O)n2Cc2ccco2)cc1Cl,-98*,7%,?,·,·
Cc1ccc(C)c(N2CCN(C(=S)Nc3ccc4nc(N5CCN(C)CC5)cc(C)c4c3)CC2)c1,?,?,·,2.5µM*,·
c1ccc2c(c1)nc(Nc1ccc3c(c1)OCO3)c1nnnn12,-78*,-21%,4%,12%,-3%
CCOc1cc2c(cc1OCC)-n1cccc1C(c1ccc(C(C)C)cc1)NC2 (stereo not given),-68*,?,?,?,?
Cc1cc(C)cc(NC(=O)C2CCN(S(=O)(=O)c3ccc4c(c3)NC(=O)C(C)S4)CC2)c1 (stereo not given),?,?,·,5%,·
CCC(C)NC(=O)c1cc2c(=O)[nH]c3ccc(C)cc3c2s1 (stereo not given),-29,-10%,-21%[46.1 µM],-30%,-17%[46.1 µM]
Cc1ccc(O)c(Cc2cc(C)cc(Cc3cc(C)ccc3O)c2O)c1,?,-8%,·,·,·
Cc1ccc(/C=C2/C(=O)ON=C2c2ccccc2)o1,28,?,·,22%,·
O=C(O)Cc1cc2ccccc2nc1C(=O)O,·,-11%,·,·,·
CC1CCN(CCCNC(=O)c2ccc(CSCc3cccc(Cl)c3)o2)CC1,-6,-27%,12µM*,?,-18%
CCOC(=O)c1c(NC(=O)C2=C(C)NC(=S)NC2c2ccc(F)cc2F)sc(C)c1C (stereo not given),?,0%,?,?,?
SMILES,HCMV inh,FMDV antiviral,MARV entry inh,HCV inh,LASV entry inh
Cc1cc(C)c2c(=O)cc(C(=O)Nc3sc4c(c3C#N)CCCC4)oc2c1,6,?,2%[46.1 µM],·,19%[46.1 µM]
CCOC(=O)c1cnc2ccc(OCC)cc2c1Nc1ccc(OCc2ccccc2Cl)cc1,-3,-14%,·,·,-20%[46.1 µM]
COC(=O)c1ccccc1-c1cc(C)cc2c1OC(CNC(=O)c1cc(C)n(C)n1)C2 (stereo not given),·,20%,·,·,·
CCN(C(=O)COC(=O)CCOc1ccc(C(C)(C)C)cc1)c1c(N)n(Cc2ccccc2)c(=O)[nH]c1=O,-66*,?,·,-8%,·
Cc1ccc(-c2cn(-c3ccc(OC(F)F)cc3)c3[n+]2CCCCC3)cc1,-89*,-6%,-27%,-6%,?
C=CCN1C(=O)/C(=C/c2ccc(Br)s2)C(=O)NC1=S,32,32µM*,·,11%,·
CC(C)Cn1c(SCc2cccc(F)c2)nc2ccsc2c1=O,-8,-2%,·,·,6%[46.1 µM]
O=C1[C@H]2[C@H]3[C@H](O)[C@H](O)C/C(=N\OCc4ccccc4)[C@@H]3CC[C@H]2C(=O)N1C[C@@H]1CCCO1,·,·,6%[14.2 µM],·,·
C=CCNC(=S)/N=c1/ccccn1CC,-98*,-6%,-8%,25%,8%
CCc1ccc(NC(=O)CCCn2nc(C)c3c(C)n(-c4ccccc4)nc3c2=O)cc1,?,-13%,·,·,-8%[46.1 µM]
CC(C)c1ccc(NC(=O)COC(=O)c2nn(C)c(=O)c3ccccc23)cc1,0,-5%,14%,36%,5%
O=C(Nc1nc2ccc(F)cc2s1)c1nc(S(=O)(=O)Cc2ccccc2)ncc1Cl,-107*,28µM*,-10%[46.1 µM],·,4.5µM*
O=S(=O)(Nc1ccccc1)C1CCCCC1,-25,13%,?,-2%,21%[46.1 µM]
Cc1ccc(C(=O)N2CCN(Cc3ccc4c(c3)OCO4)CC2)o1,0,-1%,4%,2%,-15%
COc1ccc(NS(=O)(=O)c2ccc(-n3nnc4ccccc43)c([N+](=O)[O-])c2)cc1,-63*,7%,2%,5%,-16%
CC1=CC(C)C(/C=N/N=C(N)N)C(C)C1 (stereo not given),-8,?,?,?,?
Cc1oc(-c2cccc3ccccc23)nc1CN1CCN(c2ncnc3ccccc23)CC1,?,16µM*,?,10µM*,?
Cc1ccccc1C(=O)N1CCN(c2ccc([N+](=O)[O-])c(NCc3cccnc3)c2)CC1,?,?,?,?,0%
O=C(c1cc(C(F)(F)F)cc(C(F)(F)F)c1)N1CCC2(CCCN(c3ccncc3)C2)CC1,·,-14%,·,·,·
CN1CCN(c2ncc3nc(-c4cccs4)c(=O)n(-c4ccccc4)c3n2)CC1,·,-7%,·,·,·
O=C(NCCc1ccc(Cl)cc1)c1ccc2c(c1)N(Cc1cccc(Cl)c1)C(=O)c1ccccc1S2(=O)=O,-35,-11%,·,·,-2%[46.1 µM]
Cc1ccc(NC(=O)c2noc3c2CCCCC3)cc1,72,-33%,?,-1%,15µM*
O=[N+]([O-])c1ccc(N2CCc3ccccc3C2)cc1,-102*,34%,·,-19%,·
CC(=O)c1c(C)[nH]c(C(=O)Nc2cccc(S(=O)(=O)N3CCCC3)c2)c1C,12,14%,2%,?,0%
